# Assay results reported in PubChem BioAssay AID738 (SRMLSC, 2007).
# Hit rate of the full screen: of about 98,000 compounds, about 4,900 (5%) were called active. The sample holds actives, similar compounds and a random draw of the others, so the mix is not that of the screen. Unmarked numbers belong to inactive results. Cut-off read from the data, not from the text of the source: active = inhibition above about 30%; inactive = the rest.
# Experiment: growth inhibition of yeast control strain, primary screen, counter-screen for post-Golgi transport modulator project (AID 738)
# Details: efflux-deficient yeast background strain, growth absorbance A615, 16 h; at 10 µM; hits give high values
row,SMILES,inhibition
1,COC(=O)c1cc(C(=O)OC)cc(N2C(=O)CC(N3CCN(c4ccccc4)CC3)C2=O)c1 (centres undefined),-1.95%
2,O=C(N/N=C/c1ccsc1)c1cc(O)cc(O)c1,1.53%
3,CCOc1ccc2[nH]c(=O)c(CN(Cc3nnnn3Cc3ccccc3)CC3CCCO3)cc2c1 (centres undefined),0.14%
4,O=C(COc1ccc(/C=N/NS(=O)(=O)c2ccccc2)cc1)NCCc1ccccc1,5.69%
5,C#CCNc1nc(C(C)C)nc2c1nnn2Cc1ccccc1F,22.2%
6,CC(C)(C)c1nc(NCC2CCCO2)c2nnn(Cc3ccccc3)c2n1 (centres undefined),12.5%
7,Cn1c(=O)n(C)c2cc(C(=O)Nc3ccc4c(c3)OCO4)ccc21,1.14%
8,Fc1ccc(-n2c(Cc3ccccc3)nnc2SCc2nc(-c3ccc(Cl)cc3)no2)cc1,46.4% (active)
9,C/C(=N\NC(=O)c1ccccc1C)c1ccc(N2CCOCC2)cc1,-0.44%
10,CCOC(=O)CCP(=O)(O)C(O)(c1ccccc1)c1ccccc1,2.13%
11,COc1cccc(CNc2nc3nc4c(c(=O)n3[nH]2)CCC4)c1,3.19%
12,C=CCn1c(SCCOc2ccc(OC)cc2)nnc1C(NC(=O)c1ccc(OC)cc1)C(C)C (centres undefined),10.1%
13,CCCCCCOC(=O)NCC(O)c1ccccc1 (centres undefined),4.19%
14,Cc1ccc(SCC2=NNC(=O)C2)cc1,-3.86%
15,O=C(CCCOc1ccccc1)NCc1ccco1,3.25%
16,Cc1ccnc(N2CCN(C(=O)CSc3nc4ccccc4nc3N3CCCCC3)CC2)c1,42.9% (active)
17,C=CCOc1cccc(CNn2cn[nH]c2=S)c1,5.3%
18,COc1ccc(C(=O)NC(=S)Nc2ccccc2N2CCN(S(C)(=O)=O)CC2)cc1OC,31.7% (active)
19,O=C1C=C(c2ccc(Cl)cc2)C(=O)N1Nc1ccccc1,99.5% (active)
20,Cc1ccc(S(=O)(=O)N(C)CC(=O)N2CCc3ccccc32)cc1,2.58%
21,CN1CCN(c2ccc(NC(=O)COc3ccc(Cl)cc3Cl)cc2)CC1,5.47%
22,OC(COc1ccc2ccccc2c1)CN1CCOCC1 (centres undefined),15.5%
23,O=C(Nc1nccs1)C1CCN(S(=O)(=O)c2ccc(Cl)c(C(F)(F)F)c2)CC1,17.7%
24,CC1CC(C)CN(C/C=C/c2ccccc2[N+](=O)[O-])C1 (centres undefined),7.64%
25,CCOC(=O)N1CCN(C(=O)c2ccc3c(c2)N(Cc2ccc(C)cc2)CCS3)CC1,34.6% (active)

row,SMILES,inhibition
1,CSCc1cc(N(C)C)nc(SCc2ccc(Cl)cc2Cl)n1,15%
2,CC(C)OCCCNC(=O)C1CC(=O)N(C2CCCCCCC2)C1 (centres undefined),0.87%
3,Cn1sc(NC(=O)c2ccccc2)nc1=O,4.34%
4,O=C(CC12CC3CC(CC(C3)C1)C2)Nc1ccc2c(c1)COC2=O,42.7% (active)
5,CN1CCN(c2ccc([N+](=O)[O-])c(Sc3nc4ccccc4[nH]3)c2)CC1,7.22%
6,CC(C)c1ccc(N2CCN(C(=O)c3ccccc3NC(=O)/C=C(\C(=O)O)c3ccccc3)CC2)cc1,11.3%
7,O=C(Cc1cccs1)N1CCCC(c2nc(-c3ccc(S(=O)(=O)N4CCCC4)cc3)no2)C1 (centres undefined),2.8%
8,Cc1nnc(SCC(=O)N2CCN(c3ccccc3)CC2)n1-c1ccccc1,2.49%
9,Cc1cc(C)n(-c2c(F)c(F)c(COC(=O)c3ccccc3)c(F)c2F)n1,25.1%
10,N=c1ccn(CC(=O)NC(N)=O)c2ccccc12,12.8%
11,Cc1cc(OC(=O)c2ccc(Cl)cc2)cc(=O)n1C,-4.12%
12,O=C(Cn1cnc2c(cnn2-c2ccccc2)c1=O)NCc1ccccc1,2.17%
13,Cc1cc(C)cc(NS(=O)(=O)c2ccc(Oc3ncc(C(F)(F)F)cc3Cl)cc2)c1,33% (active)
14,O=c1c2ccccc2nc2n1C(CSc1ccc(F)cc1)CN2 (centres undefined),8.1%
15,O=C(O)/C=C/C(=O)Nc1ccc(F)cc1F,11.5%
16,Cc1cc2cc3c(N)[nH]nc3nc2cc1C,8.93%
17,Cc1cc(C)c(S(=O)(=O)NCC2CCC(C(=O)NCc3ccc4c(c3)OCO4)CC2)c(C)c1 (centres undefined),15.2%
18,Cc1ccc(-c2noc(CSc3nnnn3-c3ccccc3)n2)cc1,48.9% (active)
19,CCN(Cc1cc2cc(C)ccc2[nH]c1=O)S(=O)(=O)c1ccccc1,32.2% (active)
20,S=c1nccc(-c2cc(Cl)sc2Cl)[nH]1,-1.82%
21,N/C(Cc1ccc([N+](=O)[O-])cc1)=N\OC(=O)COc1ccc2ccccc2c1,18.8%
22,O=C(NCCc1ccccn1)c1cc(C(=O)C2CCCCC2)c[nH]1,-1.83%
23,CC(C)CNC(=S)NNC(=O)c1ccccc1OC(F)F,9.35%
24,Cc1c(C(=O)OC(C)C)sc(NC(=O)c2cccnc2)c1C#N,11.5%
